Active and inactive are the calls of the source. Cut-off read from the data, not from the text of the source, unless noted: active = inhibition above about 25%; inactive = the rest.
Target: Nuclear receptor coactivator 1 (Homo sapiens) (UniProt Q15788)
Assay: SRC1 coactivator transcriptional activity inhibitors, confirmation, cell-based, luminescence, quadruplicate (AID 588820;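 active = mean inhibition above 46.68%, the untreated control wells mean plus 3 SD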;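 note: 0% = DMSO wells and 100% = gossypol 36 µM treated wells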)
Details: HEK293 GAL4-SRC1 luciferase reporter, at 3.6 µM, active compounds read high

Chain of Nuclear receptor coactivator 1 (Homo sapiens) (Q15788 whole entry, looked up): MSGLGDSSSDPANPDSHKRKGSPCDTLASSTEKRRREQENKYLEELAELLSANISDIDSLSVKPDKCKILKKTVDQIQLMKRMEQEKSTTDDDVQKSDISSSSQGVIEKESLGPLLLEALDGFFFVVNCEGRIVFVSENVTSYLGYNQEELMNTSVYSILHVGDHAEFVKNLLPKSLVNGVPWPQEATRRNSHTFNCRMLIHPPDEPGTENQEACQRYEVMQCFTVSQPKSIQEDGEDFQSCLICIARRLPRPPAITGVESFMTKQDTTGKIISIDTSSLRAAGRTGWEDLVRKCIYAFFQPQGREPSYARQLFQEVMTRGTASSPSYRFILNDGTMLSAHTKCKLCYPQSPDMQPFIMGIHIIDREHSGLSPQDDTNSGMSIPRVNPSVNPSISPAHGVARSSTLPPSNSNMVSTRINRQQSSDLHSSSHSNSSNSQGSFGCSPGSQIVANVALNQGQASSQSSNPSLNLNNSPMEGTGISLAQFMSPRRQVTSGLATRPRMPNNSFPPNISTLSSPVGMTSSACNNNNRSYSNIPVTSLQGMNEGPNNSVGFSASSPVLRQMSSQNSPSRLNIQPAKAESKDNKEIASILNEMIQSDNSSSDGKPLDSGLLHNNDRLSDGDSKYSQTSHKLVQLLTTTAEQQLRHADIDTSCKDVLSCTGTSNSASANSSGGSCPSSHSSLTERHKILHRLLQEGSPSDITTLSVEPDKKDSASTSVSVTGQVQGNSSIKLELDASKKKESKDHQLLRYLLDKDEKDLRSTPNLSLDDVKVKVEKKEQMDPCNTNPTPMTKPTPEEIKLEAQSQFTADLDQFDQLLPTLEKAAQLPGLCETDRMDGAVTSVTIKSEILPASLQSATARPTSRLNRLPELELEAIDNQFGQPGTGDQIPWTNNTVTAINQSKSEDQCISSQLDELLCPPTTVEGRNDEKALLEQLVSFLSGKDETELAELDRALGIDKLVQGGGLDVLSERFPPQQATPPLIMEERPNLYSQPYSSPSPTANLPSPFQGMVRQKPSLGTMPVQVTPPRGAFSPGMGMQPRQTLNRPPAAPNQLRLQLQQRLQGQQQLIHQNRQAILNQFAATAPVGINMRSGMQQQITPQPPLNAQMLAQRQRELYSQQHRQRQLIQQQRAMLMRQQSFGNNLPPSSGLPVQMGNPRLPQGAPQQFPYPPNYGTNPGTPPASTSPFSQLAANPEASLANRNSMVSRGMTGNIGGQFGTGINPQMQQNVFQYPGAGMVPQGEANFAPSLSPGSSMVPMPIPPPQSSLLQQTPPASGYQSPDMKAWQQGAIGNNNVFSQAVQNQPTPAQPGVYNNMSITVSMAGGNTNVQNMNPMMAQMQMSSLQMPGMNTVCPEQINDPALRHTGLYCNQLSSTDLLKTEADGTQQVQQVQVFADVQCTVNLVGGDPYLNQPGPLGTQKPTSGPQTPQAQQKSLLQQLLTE

Structure (SMILES)	inhibition
COc1ccccc1CNC(=O)Cn1nnnc1CN(C)C(C)C	-0.61% (inactive)
CC(NC(=O)CSc1nc2ccccc2n1C)c1ccccc1 (centres undefined)	0.06% (inactive)
Cn1c(=O)c([N+](=O)[O-])c(NCCc2ccccc2)c2ccccc21	4.22% (inactive)
O=C(NCc1ccncc1)C1CCCN(S(=O)(=O)c2ccc(Br)cc2)C1 (centres undefined)	-1.35% (inactive)
Cc1cccc(NC(=O)C2CCN(S(=O)(=O)c3ccc4c(c3)OCCCO4)CC2)n1	-23.6% (inactive)
CN1c2ccccc2C2(C)CCCC3=Cc4cccc([N+](=O)[O-])c4OC312 (centres undefined)	-8.43% (inactive)
O=C1Nc2cc(C(=O)NCC3CCCO3)ccc2S/C1=C/c1ccccc1F (centres undefined)	-7.31% (inactive)
C=C(C)c1cccc(C(C)(C)NC(=O)N(Cc2ccccc2)Cc2ccco2)c1	-2.08% (inactive)
Cc1nc(N)c(C#N)c(-c2cccnc2)c1C	46.4% (inactive)
CCc1cc(=O)[nH]c(SCC(=O)NCc2ccc3c(c2)OCO3)n1	-4.66% (inactive)
COC(=O)c1cc2ccccn2c2c(C(=O)OC)c(C(=O)OC)cc1-2	-58.3% (inactive)
N#CC(C#N)=NNc1ccc2cn[nH]c2c1	14.6% (inactive)
Cc1c(C(=O)N2CCN(Cc3ccc4c(c3)OCO4)CC2)sc2ncnc(N3CCN(c4ccccc4)CC3)c12	11.3% (inactive)
CC[n+]1c(/C=C/Nc2ccccc2)oc2ccccc21	36.7% (inactive)
O=C(Nc1ccc2c(c1)N(S(=O)(=O)c1cccs1)CCC2)c1c(F)cccc1F	-8.08% (inactive)
CCOc1ccc(NC(=O)NCCCSC2CCCCC2)cc1	-7.9% (inactive)
Nc1ccn(C2OC(CO)C(O)C2O)c(=O)n1 (centres undefined)	24.8% (inactive)
NC(N)=N/N=C/c1ccc(Cl)c([N+](=O)[O-])c1	-20.2% (inactive)
CC(CC(=O)Nc1ccc(Cl)c(S(=O)(=O)N2CCOCC2)c1)c1ccccc1 (centres undefined)	1.13% (inactive)
COc1cc2cc[n+](Cc3ccc([N+](=O)[O-])cc3)cc2cc1OC	-2.4% (inactive)
COc1ccccc1/C=N/NC(=O)CN(C1=NS(=O)(=O)c2ccccc21)c1ccccc1	-2.78% (inactive)
CCOC(=O)c1c(NC(=O)C(C)N2CCN(C(=O)c3ccco3)CC2)sc2c1CCCC2 (centres undefined)	16.6% (inactive)
Cc1cc2[nH]c(=O)c(=O)[nH]c2cc1S(=O)(=O)NC1CCC(C)CC1 (centres undefined)	-3.97% (inactive)
Cc1ccccc1NC(=S)NNC(=O)c1csc2c1CCC(C)C2 (centres undefined)	-45.9% (inactive)

System: not listed separately
Assay: VP16 transactivation inhibitors, counter-screen for SRC1 inhibitor project, cell-based, luminescence, high throughput (AID 588824)
Details: cell-based VP16 transactivation luciferase luminescence; at 3.6 µM; active compounds read high

Structure (SMILES)	inhibition
CN1CCN(c2ccc(Cl)cc2NC(=O)CC2OC(=O)c3ccccc32)CC1 (centres undefined)	-6.69% (inactive)
CCOC(=O)CSc1cc(-c2ccccc2)nc2ncnn12	4.7% (inactive)
CC(OC(=O)CSCC(=O)Nc1ccc(Cl)cc1)C(=O)N(C)Cc1ccccc1 (centres undefined)	1.96% (inactive)
Cc1cc(C)nc(/N=C(\N)Nc2ccc(C(C)C)cc2)n1	9.11% (inactive)
CC1(C)CC(NCc2ccccc2)CCO1 (centres undefined)	-4.92% (inactive)
COCCn1c(C)cc(C(=O)CSc2nc3ccccc3s2)c1C	6.14% (inactive)
O=C(O)CN1C(=O)/C(=C\c2ccccc2OCc2ccc(Cl)cc2Cl)SC1=S	-7.27% (inactive)
Cc1cc(C)cc(NS(=O)(=O)c2ccc3[nH]c(=O)ccc3c2)c1	-3.07% (inactive)
CCN1CCN(c2ccc(S(=O)(=O)N3CCCCC3)cc2NC(=O)/C=C/c2cc(OC)ccc2OC)CC1	7.17% (inactive)
Cc1cc(C)nc(-n2ncc(C#N)c2N)n1	5.06% (inactive)
Cc1sc2ncnc(N3CCC(C(=O)Nc4cc(S(C)(=O)=O)ccc4Cl)CC3)c2c1C	9.27% (inactive)
O=C(NC1CCCCC1)c1n[nH]c2c1CCCCC2	-18.1% (inactive)
Cc1cc(OC(C)C(=O)Nc2ccncc2)ccc1Cl (centres undefined)	7.56% (inactive)
Cc1ccc(C2/C(=C(\O)c3ccc4c(c3)OCCO4)C(=O)C(=O)N2Cc2cccnc2)cc1 (centres undefined)	-9.56% (inactive)
NS(=O)(=O)c1ccc(CNC(=O)c2cnccn2)cc1	-8.37% (inactive)
CC1CCN(C(=O)Cn2c3ccc(F)cc3c3nc4n(c(=O)c32)CCCS4)CC1	3.44% (inactive)
COc1ccccc1CNC(=O)Cn1nnnc1CN(C)C(C)C	9.79% (inactive)
CC(NC(=O)CSc1nc2ccccc2n1C)c1ccccc1 (centres undefined)	-11.7% (inactive)
Cn1c(=O)c([N+](=O)[O-])c(NCCc2ccccc2)c2ccccc21	4.74% (inactive)
O=C(NCc1ccncc1)C1CCCN(S(=O)(=O)c2ccc(Br)cc2)C1 (centres undefined)	14.6% (inactive)

Structure (SMILES)	inhibition
Cc1cccc(NC(=O)C2CCN(S(=O)(=O)c3ccc4c(c3)OCCCO4)CC2)n1	17.2% (inactive)
CN1c2ccccc2C2(C)CCCC3=Cc4cccc([N+](=O)[O-])c4OC312 (centres undefined)	11.1% (inactive)
O=C1Nc2cc(C(=O)NCC3CCCO3)ccc2S/C1=C/c1ccccc1F (centres undefined)	-5.02% (inactive)
C=C(C)c1cccc(C(C)(C)NC(=O)N(Cc2ccccc2)Cc2ccco2)c1	-0.46% (inactive)
Cc1nc(N)c(C#N)c(-c2cccnc2)c1C	26.5% (active)
CCc1cc(=O)[nH]c(SCC(=O)NCc2ccc3c(c2)OCO3)n1	1.83% (inactive)
COC(=O)c1cc2ccccn2c2c(C(=O)OC)c(C(=O)OC)cc1-2	-27.2% (inactive)
N#CC(C#N)=NNc1ccc2cn[nH]c2c1	31.6% (active)
Cc1c(C(=O)N2CCN(Cc3ccc4c(c3)OCO4)CC2)sc2ncnc(N3CCN(c4ccccc4)CC3)c12	19.7% (inactive)
CC[n+]1c(/C=C/Nc2ccccc2)oc2ccccc21	28.5% (active)
O=C(Nc1ccc2c(c1)N(S(=O)(=O)c1cccs1)CCC2)c1c(F)cccc1F	-5.05% (inactive)
CCOc1ccc(NC(=O)NCCCSC2CCCCC2)cc1	-11.4% (inactive)
Nc1ccn(C2OC(CO)C(O)C2O)c(=O)n1 (centres undefined)	20.1% (inactive)
NC(N)=N/N=C/c1ccc(Cl)c([N+](=O)[O-])c1	-0.27% (inactive)
CC(CC(=O)Nc1ccc(Cl)c(S(=O)(=O)N2CCOCC2)c1)c1ccccc1 (centres undefined)	38.6% (active)
COc1cc2cc[n+](Cc3ccc([N+](=O)[O-])cc3)cc2cc1OC	-3.17% (inactive)
COc1ccccc1/C=N/NC(=O)CN(C1=NS(=O)(=O)c2ccccc21)c1ccccc1	0.92% (inactive)
CCOC(=O)c1c(NC(=O)C(C)N2CCN(C(=O)c3ccco3)CC2)sc2c1CCCC2 (centres undefined)	12% (inactive)
Cc1cc2[nH]c(=O)c(=O)[nH]c2cc1S(=O)(=O)NC1CCC(C)CC1 (centres undefined)	-2.19% (inactive)
Cc1ccccc1NC(=S)NNC(=O)c1csc2c1CCC(C)C2 (centres undefined)	-23% (inactive)

Reference: PubChem BioAssay
